Experimental data as given in PubChem BioAssay.

Assay: viability loss of caspase-8 NB7 cells with TRAIL – with/without TRAIL, luminescence panel, confirmation (AID 651596)
Details: NB7 neuroblastoma + caspase-8, without TRAIL, NB7 Caspase-8, without TRAIL, mean of runs, at 10 µM

Row | SMILES | activity [%]
1 | COc1cc(SC)ccc1C(=O)Nc1nc(C)cs1 | 97.8
2 | COc1ccc(-c2nc(-c3ccccc3)no2)c(OC)c1 | 80.7
3 | O=c1oc(/C=C/c2ccccc2)nc2ccccc12 | 79.7
4 | CC(=O)c1sc(NC(=O)c2ccc(C)cc2)nc1C | 68.1
5 | Cn1c(=NC(=O)c2cnccn2)sc2ccccc21 | 53.5
6 | COc1cccc(/C=C/c2ccc3ccccc3n2)c1OC(C)=O | 60.8
7 | Cc1ccc(-c2cc(C(=O)N/N=C/C=C/c3ccco3)c3ccccc3n2)cc1C | 70.4
8 | O=C(Nc1ccc(NC(=O)c2cccs2)cn1)c1ccco1 | 71.5
9 | Cc1nc2cc(NC(=O)Nc3cccc(F)c3)ccc2n1C | 65.2
10 | COc1ccc(-c2cn3ccc(C)cc3n2)cc1 | 81.1
